Test results: PubChem BioAssay (EPA / NIEHS)
Several values for one entry are separate records, joined by “and”; a condition that tells them apart may be missing. Equal entries are not always repeated. Records with an inconclusive call do not appear. A structure can be active in one record and inactive in another. Activity calls are given as the source filed them. The calls were made as follows, unless noted: active = hit-call score of the fitted dose curve at least 0.9, where 1 is the maximum; inactive = score below 0.9.

What was measured:
[1] = ATG_GAL4_TRANS: Attagene TRANS-FACTORIAL HepG2 Assay for GAL4 (Internal Marker) (AID 2282976; active = hit-call score of the fitted dose curve at least 0.9, where 1 is the maximum); conditions: HepG2 Attagene TRANS GAL4 internal marker reporter
Procedure, shortened: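 First, HepG2 cells were transfected with reporter units under GAL4-UAS control. Next, they were treated with chemical for 24 h. Finally, RNA was reverse-transcribed, PCR-amplified, FAM-labelled and resolved by capillary electrophoresis, with induction scored against DMSO.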

[2] = target: Oxysterols receptor LXR-alpha (Homo sapiens) (UniProt Q13133); experiment: ATG_LXRa_TRANS: Attagene TRANS-FACTORIAL HepG2 Assay for human Liver X Receptor alpha (LXRa) (AID 2282980; active = hit-call score of the fitted dose curve at least 0.9, where 1 is the maximum); conditions: HepG2 Attagene TRANS reporter, LXRa transactivation
Chain of Oxysterols receptor LXR-alpha (Homo sapiens) (Q13133 whole entry, looked up, the tested form may be a part): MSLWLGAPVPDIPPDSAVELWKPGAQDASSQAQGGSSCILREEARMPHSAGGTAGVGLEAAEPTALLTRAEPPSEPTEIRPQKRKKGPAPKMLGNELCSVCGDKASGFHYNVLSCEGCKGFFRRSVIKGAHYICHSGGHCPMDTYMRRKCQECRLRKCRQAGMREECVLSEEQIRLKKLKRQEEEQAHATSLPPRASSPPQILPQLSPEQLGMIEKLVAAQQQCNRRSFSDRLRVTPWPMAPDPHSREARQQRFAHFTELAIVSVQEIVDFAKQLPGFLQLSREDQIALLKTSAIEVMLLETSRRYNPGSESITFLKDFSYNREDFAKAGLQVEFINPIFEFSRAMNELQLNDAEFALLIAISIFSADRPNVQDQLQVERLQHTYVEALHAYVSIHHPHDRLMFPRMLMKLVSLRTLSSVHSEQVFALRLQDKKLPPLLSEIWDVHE
Procedure, shortened: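 Transfect HepG2 with GAL4-UAS multiplex reporter constructs (TRANS format, chimeric receptor-GAL4); treat 24 h; extract RNA, reverse-transcribe, PCR-amplify, FAM-label, HpaI-digest; resolve fragments by capillary electrophoresis. Upward response vs DMSO.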

[3] = target: Oxysterols receptor LXR-beta (Homo sapiens) (UniProt P55055); experiment: ATG_LXRb_TRANS: Attagene TRANS-FACTORIAL HepG2 Assay for human Liver X Receptor beta (LXRb) (AID 2282981; active = hit-call score of the fitted dose curve at least 0.9, where 1 is the maximum); conditions: HepG2 Attagene TRANS GAL4-LXRb reporter, mRNA
Chain of Oxysterols receptor LXR-beta (Homo sapiens) (P55055 whole entry, looked up, the tested form may be a part): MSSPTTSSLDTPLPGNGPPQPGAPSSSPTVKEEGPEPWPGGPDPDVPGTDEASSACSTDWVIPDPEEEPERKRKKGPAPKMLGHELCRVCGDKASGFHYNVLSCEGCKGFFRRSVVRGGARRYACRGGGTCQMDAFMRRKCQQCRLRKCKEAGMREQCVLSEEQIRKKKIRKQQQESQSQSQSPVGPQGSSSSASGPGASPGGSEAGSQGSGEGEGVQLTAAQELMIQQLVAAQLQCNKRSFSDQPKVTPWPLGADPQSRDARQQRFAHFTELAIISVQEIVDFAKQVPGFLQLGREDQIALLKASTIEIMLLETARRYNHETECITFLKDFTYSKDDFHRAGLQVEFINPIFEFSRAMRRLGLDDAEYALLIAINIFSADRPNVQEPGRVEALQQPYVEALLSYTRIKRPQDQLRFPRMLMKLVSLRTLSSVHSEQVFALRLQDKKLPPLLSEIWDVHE
Procedure, shortened: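 HepG2 cells transiently transfected with multiple reporter transcription units carrying chimeric NR-Gal4 proteins acting on GAL4-UAS reporters; compound exposure 24 h. Reporter mRNA quantified by RT-PCR, 6-FAM labelling, HpaI digestion and capillary electrophoresis; gain of signal versus DMSO.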

[4] = target: Hepatocyte nuclear factor 4-alpha (Homo sapiens) (UniProt P41235); experiment: ATG_HNF4a_TRANS: Attagene TRANS-FACTORIAL HepG2 Assay for human Hepatocyte Nuclear Factor 4 alpha (HNF4a) (AID 2282982; active = hit-call score of the fitted dose curve at least 0.9, where 1 is the maximum); conditions: HepG2 HNF4a transactivation reporter, mRNA readout
Chain of Hepatocyte nuclear factor 4-alpha (Homo sapiens) (P41235 whole entry, looked up, the tested form may be a part): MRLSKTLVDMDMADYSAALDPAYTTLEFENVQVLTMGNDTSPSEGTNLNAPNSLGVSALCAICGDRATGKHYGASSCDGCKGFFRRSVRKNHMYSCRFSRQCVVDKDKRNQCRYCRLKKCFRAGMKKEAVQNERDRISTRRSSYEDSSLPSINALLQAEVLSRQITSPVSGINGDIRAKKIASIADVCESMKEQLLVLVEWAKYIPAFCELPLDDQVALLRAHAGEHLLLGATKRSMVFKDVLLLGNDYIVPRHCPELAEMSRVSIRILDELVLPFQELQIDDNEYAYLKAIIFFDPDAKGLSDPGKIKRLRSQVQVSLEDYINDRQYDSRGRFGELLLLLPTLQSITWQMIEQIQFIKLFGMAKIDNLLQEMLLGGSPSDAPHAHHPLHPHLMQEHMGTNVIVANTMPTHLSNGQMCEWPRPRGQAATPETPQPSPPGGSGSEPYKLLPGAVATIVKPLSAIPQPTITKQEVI
Procedure, shortened: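 HepG2 cells transiently transfected with multiplexed GAL4-UAS reporter units responsive to chimeric NR-GAL4 proteins; compound exposure 24 h. Reporter mRNA quantified by RT-PCR, 6-FAM labelling, HpaI digestion and capillary electrophoresis; gain of signal versus DMSO baseline.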

[5] = ATG_M_06_TRANS: Attagene TRANS-FACTORIAL HepG2 Assay for M06 Transcription Factor (Internal Marker) (AID 2282983; active = hit-call score of the fitted dose curve at least 0.9, where 1 is the maximum;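 also: reporter transcript level by RT-PCR then capillary electrophoresis fluorescence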); conditions: HepG2 Attagene TRANS M06 internal marker reporter
Procedure, shortened: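 Transfect HepG2 with MRTUs → dose compounds 24 h → isolate RNA, oligo(dT) RT → PCR with reporter primers → 6-FAM primer extension → HpaI digest → CE fragment analysis. Positive direction vs DMSO.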

[6] = target: Nuclear receptor subfamily 4 group A member 2 (Homo sapiens) (UniProt P43354); experiment: ATG_NURR1_TRANS: Attagene TRANS-FACTORIAL HepG2 Assay for human Nuclear Receptor Related Protein 1 (NURR1) (AID 2282985; active = hit-call score of the fitted dose curve at least 0.9, where 1 is the maximum); conditions: HepG2 Attagene TRANS reporter, mRNA readout
Chain of Nuclear receptor subfamily 4 group A member 2 (Homo sapiens) (P43354 whole entry, looked up, the tested form may be a part): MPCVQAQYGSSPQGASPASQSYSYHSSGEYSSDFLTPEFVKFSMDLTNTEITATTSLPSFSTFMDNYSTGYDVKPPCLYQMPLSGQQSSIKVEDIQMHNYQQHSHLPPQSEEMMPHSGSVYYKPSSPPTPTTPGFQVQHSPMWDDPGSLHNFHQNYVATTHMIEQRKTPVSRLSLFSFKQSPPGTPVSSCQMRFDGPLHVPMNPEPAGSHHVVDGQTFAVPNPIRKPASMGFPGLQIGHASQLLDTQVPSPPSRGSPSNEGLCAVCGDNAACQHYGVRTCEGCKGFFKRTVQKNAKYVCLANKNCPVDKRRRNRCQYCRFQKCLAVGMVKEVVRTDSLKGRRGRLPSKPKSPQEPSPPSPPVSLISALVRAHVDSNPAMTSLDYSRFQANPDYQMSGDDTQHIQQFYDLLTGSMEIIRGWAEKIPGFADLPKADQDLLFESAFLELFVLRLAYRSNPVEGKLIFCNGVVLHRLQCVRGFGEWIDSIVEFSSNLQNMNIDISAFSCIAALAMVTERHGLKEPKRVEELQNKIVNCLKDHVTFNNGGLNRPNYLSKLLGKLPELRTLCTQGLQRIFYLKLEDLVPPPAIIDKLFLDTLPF
Procedure, shortened: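 HepG2 cells transiently transfected with GAL4-UAS reporter units and chimeric NR-Gal4 constructs; chemical exposure 24 h. Reporter mRNA quantified by RT-PCR, fluorescent labelling and capillary electrophoresis; gain of signal fitted relative to DMSO baseline.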

[7] = target: Transcriptional activator Myb (Homo sapiens) (UniProt P10242); experiment: ATG_Myb_CIS: Attagene CIS-FACTORIAL HepG2 Assay for human Myeloblastosis (Myb) Proto-Oncogene Transcription Factor (AID 2282986); conditions: HepG2 Attagene CIS-FACTORIAL Myb reporter transcription; actives raise or lower the signal
Chain of Transcriptional activator Myb (Homo sapiens) (P10242 whole entry, looked up): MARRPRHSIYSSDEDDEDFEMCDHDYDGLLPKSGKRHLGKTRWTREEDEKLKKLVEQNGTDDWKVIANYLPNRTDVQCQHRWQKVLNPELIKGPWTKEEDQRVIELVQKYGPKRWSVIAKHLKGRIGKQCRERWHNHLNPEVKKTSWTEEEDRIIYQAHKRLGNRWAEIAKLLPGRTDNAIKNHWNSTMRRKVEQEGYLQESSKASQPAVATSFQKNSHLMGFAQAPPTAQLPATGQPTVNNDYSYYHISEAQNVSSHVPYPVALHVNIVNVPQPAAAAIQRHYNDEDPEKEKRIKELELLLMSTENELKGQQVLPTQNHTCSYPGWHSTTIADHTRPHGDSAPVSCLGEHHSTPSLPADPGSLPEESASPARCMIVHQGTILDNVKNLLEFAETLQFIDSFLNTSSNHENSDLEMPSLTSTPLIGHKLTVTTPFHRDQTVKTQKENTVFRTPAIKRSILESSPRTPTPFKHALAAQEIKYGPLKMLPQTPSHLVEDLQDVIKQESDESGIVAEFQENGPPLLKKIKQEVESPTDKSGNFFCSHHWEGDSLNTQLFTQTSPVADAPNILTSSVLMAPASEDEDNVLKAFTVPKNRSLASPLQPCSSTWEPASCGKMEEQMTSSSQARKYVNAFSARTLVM
Procedure, shortened: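 Multiplexed cis-reporter system in HepG2: transient transfection, 24 h treatment, mRNA readout by RT-PCR and capillary electrophoresis. Both increases and decreases are scored versus DMSO negative control.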

[8] = ATG_NFI_CIS: Attagene CIS-FACTORIAL HepG2 Assay for human Nuclear Factor I (NFI) (AID 2282989); conditions: HepG2 cis-regulatory reporter, NFI response element transcription; actives raise or lower the signal
Procedure, shortened: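 After transient transfection of HepG2 with cis-promoter reporter constructs and 24 h dosing, RNA is reverse-transcribed, amplified, 6-FAM end-labelled and HpaI-digested before capillary analysis. Bidirectional curve fitting against DMSO.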

[9] = target: Myc proto-oncogene protein (Homo sapiens) (UniProt P01106); experiment: ATG_Myc_CIS: Attagene CIS-FACTORIAL HepG2 Assay for human Myelocytomatosis (Myc) Proto-Oncogene Transcription Factor (AID 2282990); conditions: HepG2, Attagene cis-reporter transcription factor activity; actives raise or lower the signal
Chain of Myc proto-oncogene protein (Homo sapiens) (P01106 whole entry, looked up): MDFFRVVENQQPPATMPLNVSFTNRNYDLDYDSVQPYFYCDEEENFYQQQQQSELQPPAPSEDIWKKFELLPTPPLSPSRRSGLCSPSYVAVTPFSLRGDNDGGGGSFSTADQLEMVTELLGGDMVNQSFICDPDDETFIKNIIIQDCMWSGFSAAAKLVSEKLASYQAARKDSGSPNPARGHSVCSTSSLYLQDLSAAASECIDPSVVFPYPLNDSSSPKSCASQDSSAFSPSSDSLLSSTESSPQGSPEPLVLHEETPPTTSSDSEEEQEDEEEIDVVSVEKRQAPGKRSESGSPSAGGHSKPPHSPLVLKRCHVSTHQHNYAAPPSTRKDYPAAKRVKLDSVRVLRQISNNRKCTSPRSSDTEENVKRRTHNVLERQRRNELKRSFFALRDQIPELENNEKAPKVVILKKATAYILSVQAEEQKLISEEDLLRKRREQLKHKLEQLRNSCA
Procedure, shortened: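 DMSO-normalised, bidirectionally fitted reporter mRNA signal. HepG2 cells transfected with cis reporter constructs, treated 24 h; transcripts detected by RT-PCR, 6-FAM primer extension and CE.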

[10] = ATG_NF_kB_CIS: Attagene CIS-FACTORIAL HepG2 Assay for human Nuclear Factor Kappa B (NF-kB) (AID 2282991); conditions: HepG2 Attagene cis-factorial NF-kB reporter mRNA; actives raise or lower the signal
Procedure, shortened: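 After 24 h compound incubation, transfected HepG2 cells yield total RNA; reporter cDNA is PCR-amplified, end-labelled with 6-FAM, HpaI-digested and analysed on a genetic analyser. Endogenous factor activity, DMSO-referenced bidirectional fit.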

[11] = ATG_NRF2_ARE_CIS: Attagene CIS-FACTORIAL HepG2 Assay for human Nuclear Factor Erythroid 2 Related Factor 2 (NFR2) response to Antioxidant Response Elements (ARE) (AID 2282992); conditions: HepG2 Attagene ARE/NRF2 reporter, transcription factor activity; actives raise or lower the signal
Procedure, shortened: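 Cis-factorial assay: transfected HepG2 reporter library, 24 h dosing, mRNA readout via RT-PCR/CE; DMSO-referenced bidirectional analysis.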

[12] = ATG_Oct_MLP_CIS: Attagene CIS-FACTORIAL HepG2 Assay for human Octamer-Binding Transcription Factor (Oct) (AID 2282993); conditions: HepG2 Attagene cis-factorial Oct reporter, mRNA; actives raise or lower the signal
Procedure, shortened: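 Cells of the HepG2 line express promoter-controlled reporter sequences whose mRNA levels, after 24 h treatment, are measured by RT-PCR and capillary electrophoresis. Increases and decreases are scored relative to DMSO.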

[13] = target: Cellular tumor antigen p53 (Homo sapiens) (UniProt P04637); experiment: ATG_p53_CIS: Attagene CIS-FACTORIAL HepG2 Assay for human p53 Transcription Factor (AID 2282994); conditions: HepG2 p53 cis-element reporter, Attagene mRNA; actives raise or lower the signal
Chain of Cellular tumor antigen p53 (Homo sapiens) (P04637 whole entry, looked up): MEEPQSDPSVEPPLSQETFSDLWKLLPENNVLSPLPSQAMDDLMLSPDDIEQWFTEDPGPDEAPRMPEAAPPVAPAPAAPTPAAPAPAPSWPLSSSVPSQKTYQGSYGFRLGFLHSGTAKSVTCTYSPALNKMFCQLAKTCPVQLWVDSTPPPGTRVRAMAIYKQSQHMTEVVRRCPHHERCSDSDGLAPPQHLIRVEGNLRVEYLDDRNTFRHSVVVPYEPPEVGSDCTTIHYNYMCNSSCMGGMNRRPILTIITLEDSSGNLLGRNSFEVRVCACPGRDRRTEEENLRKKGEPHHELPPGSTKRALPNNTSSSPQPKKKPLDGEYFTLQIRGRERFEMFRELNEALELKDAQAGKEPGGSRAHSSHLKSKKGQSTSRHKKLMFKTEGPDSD
Procedure, shortened: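 Using HepG2 hepatoma cells carrying cis-acting multiplexed reporters, mRNA induction is detected after a 24 h exposure. Gain- and loss-of-signal responses are fitted relative to DMSO-treated cells.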

[14] = BSK_3C_TissueFactor: BioMAP Diversity Plus: 3C Assay for Tissue Factor Biomarker Activity (AID 2282997); conditions: BioMAP 3C HUVEC, tissue factor biomarker readout; actives raise or lower the signal
Procedure, shortened: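 ELISA read-out of Tissue Factor levels on human umbilical vein endothelium collected 24 h after chemical dosing. Gain or loss of signal was fitted relative to DMSO.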

[15] = BSK_3C_uPAR: BioMAP Diversity Plus: 3C Assay for Urokinase-type plasminogen activator receptor (uPAR) Biomarker Activity (AID 2282998); conditions: BioMAP 3C HUVEC, uPAR biomarker ELISA; actives raise or lower the signal
Procedure, shortened: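 Endothelial primary cells of human umbilical vein origin received test chemical; 24 h later uPAR was assayed by ELISA. Fitting was bidirectional, DMSO as negative control.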

[16] = target: Glucocorticoid receptor (Homo sapiens) (UniProt P04150); experiment: ATG_GR_TRANS: Attagene TRANS-FACTORIAL HepG2 Assay for human Glucocorticoid Receptor (GR) (AID 2282978; active = hit-call score of the fitted dose curve at least 0.9, where 1 is the maximum;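 also: activators score as hits since higher reporter transcript over DMSO is fitted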); conditions: HepG2 Attagene TRANS GR reporter, mRNA transcription
Procedure, shortened: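 HepG2 transient transfection, multiple reporter units, GAL4-UAS under NR-GAL4 chimera control. 24 h treatment. Reporter mRNA by RT-PCR/CE fluorescence, DMSO as negative control.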

[17] = target: Nuclear respiratory factor 1 (Homo sapiens) (UniProt Q16656); experiment: ATG_NRF1_CIS: Attagene CIS-FACTORIAL HepG2 Assay for human Nuclear Respiratory Factor 1 (NRF1) Orphan Gene (AID 2282987); conditions: HepG2 NRF1 cis-element reporter, Attagene multiplex; actives raise or lower the signal
Chain of Nuclear respiratory factor 1 (Homo sapiens) (Q16656 whole entry, looked up): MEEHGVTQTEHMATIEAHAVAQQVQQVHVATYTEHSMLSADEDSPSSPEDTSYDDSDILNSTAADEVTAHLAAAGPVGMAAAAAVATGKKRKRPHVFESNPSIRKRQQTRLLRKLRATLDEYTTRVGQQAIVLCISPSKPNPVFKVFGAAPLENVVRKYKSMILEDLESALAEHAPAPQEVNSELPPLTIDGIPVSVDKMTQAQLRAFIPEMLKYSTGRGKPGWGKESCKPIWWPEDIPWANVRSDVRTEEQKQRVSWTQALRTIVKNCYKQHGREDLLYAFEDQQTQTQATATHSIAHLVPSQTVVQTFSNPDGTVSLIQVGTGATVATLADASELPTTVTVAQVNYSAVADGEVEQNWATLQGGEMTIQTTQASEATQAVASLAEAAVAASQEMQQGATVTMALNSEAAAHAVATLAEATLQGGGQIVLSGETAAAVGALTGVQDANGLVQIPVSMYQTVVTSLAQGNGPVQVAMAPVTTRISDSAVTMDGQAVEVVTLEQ
Procedure, shortened: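 Endogenous factor activity was captured via cis-element-driven reporter transcripts in HepG2 cells. Following 24 h chemical treatment, transcripts were quantified by RT-PCR and capillary electrophoresis.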

[18] = target: Estrogen-related receptor gamma (Homo sapiens) (UniProt P62508); experiment: ATG_ERRg_TRANS: Attagene TRANS-FACTORIAL HepG2 Assay for human Estrogen-Related Receptor gamma (ERRg) (AID 2282977; active = hit-call score of the fitted dose curve at least 0.9, where 1 is the maximum;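 also: hits increase reporter signal over DMSO so potencies reflect activators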); conditions: HepG2 Attagene TRANS reporter, ERRg transactivation
Chain of Estrogen-related receptor gamma (Homo sapiens) (P62508 whole entry, looked up, the tested form may be a part): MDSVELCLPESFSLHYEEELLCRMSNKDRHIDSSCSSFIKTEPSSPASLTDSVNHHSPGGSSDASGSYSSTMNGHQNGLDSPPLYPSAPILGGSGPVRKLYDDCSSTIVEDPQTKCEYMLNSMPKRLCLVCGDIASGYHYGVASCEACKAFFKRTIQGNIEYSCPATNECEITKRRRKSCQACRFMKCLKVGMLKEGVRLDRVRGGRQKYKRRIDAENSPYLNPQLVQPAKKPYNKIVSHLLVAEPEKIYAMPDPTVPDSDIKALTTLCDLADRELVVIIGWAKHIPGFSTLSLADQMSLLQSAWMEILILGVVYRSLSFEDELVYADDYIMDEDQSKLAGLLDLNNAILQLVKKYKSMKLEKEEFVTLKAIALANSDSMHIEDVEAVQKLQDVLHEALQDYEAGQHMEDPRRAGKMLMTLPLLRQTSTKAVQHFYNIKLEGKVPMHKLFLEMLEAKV
Procedure, shortened: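 Transient HepG2 transfectants, 24 h compound exposure, GAL4-UAS reporter mRNA by RT-PCR/6-FAM labelling/capillary electrophoresis; positive direction vs DMSO.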

[19] = target: Bile acid receptor (Homo sapiens) (UniProt Q96RI1); experiment: ATG_FXR_TRANS: Attagene TRANS-FACTORIAL HepG2 Assay for Farnesoid X Receptor (FXR) (AID 2282979; active = hit-call score of the fitted dose curve at least 0.9, where 1 is the maximum;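 also: hits raise reporter mRNA above DMSO so AC50 marks FXR activation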); conditions: HepG2 Attagene TRANS FXR-GAL4 reporter transcription
Chain of Bile acid receptor (Homo sapiens) (Q96RI1 whole entry, looked up, the tested form may be a part): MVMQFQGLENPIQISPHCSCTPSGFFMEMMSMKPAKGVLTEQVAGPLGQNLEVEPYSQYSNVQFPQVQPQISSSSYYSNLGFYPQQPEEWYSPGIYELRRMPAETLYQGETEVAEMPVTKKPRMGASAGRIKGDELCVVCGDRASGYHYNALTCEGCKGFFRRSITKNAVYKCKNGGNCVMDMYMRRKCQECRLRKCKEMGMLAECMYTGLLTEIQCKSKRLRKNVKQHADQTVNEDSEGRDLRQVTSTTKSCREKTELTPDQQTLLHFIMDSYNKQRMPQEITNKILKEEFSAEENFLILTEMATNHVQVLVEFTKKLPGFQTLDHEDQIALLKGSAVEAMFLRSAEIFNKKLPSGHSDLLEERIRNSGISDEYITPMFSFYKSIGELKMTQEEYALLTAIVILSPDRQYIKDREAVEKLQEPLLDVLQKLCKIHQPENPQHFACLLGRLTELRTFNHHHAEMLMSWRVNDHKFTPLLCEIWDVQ
Procedure, shortened: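 Transient transfection of HepG2 with multiplexed GAL4-UAS reporter units; exogenous FXR-GAL4 chimera. Dose 24 h → TriZol RNA → oligo(dT) RT → PCR, 6-FAM primer extension, HpaI cut → CE. Gain vs DMSO.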

Measured: AC50

COP(=S)(OC)Oc1ccc([N+](=O)[O-])cc1
inactive: [1] | [2] | [3] | [4] | [5] | [6] | [7] | [8] | [9] | [10] | [11] | [12] | [13] | [14]
active: [15] 33.1 µM

Oc1ccc(Cl)cc1Cc1ccccc1
active: [16] 33.6 µM | [6] 14.7 µM | [7] 15.2 µM | [8] 13.1 µM | [9] 6.37 µM | [10] 16.7 µM | [11] 8.4 µM [middle of 9 runs] | [12] 6.94 µM and 8.1 µM and 14.8 µM | [14] 32.4 µM [middle of 7 runs] | [15] 29.2 µM [middle of 7 runs]
inactive: [1] | [16] | [2] | [4] | [5] | [6] | [7] | [17] | [8] | [9] | [10] | [11] | [12] | [13]

CN1CSC(=S)N(C)C1
inactive: [16] | [2] | [5] | [6] | [7] | [17] | [9] | [10] | [13] | [14] | [15]
active: [8] 69.1 µM | [11] 21.7 µM | [12] 24.6 µM

Oc1cc(Cl)ccc1Oc1ccc(Cl)cc1Cl
inactive: [1] | [18] | [16] | [19] | [2] | [4] | [5] | [6] | [7] | [17] | [8] | [9] | [10] | [11] | [12] | [13]
active: [19] 11.1 µM and 17.1 µM | [6] 11.1 µM | [8] 14.8 µM and 17.9 µM and 5.97 µM | [9] 10.6 µM | [10] 17.5 µM | [11] 5.97 µM [middle of 7 runs] | [12] 9.73 µM [middle of 7 runs] | [13] 7.73 µM and 14.4 µM | [14] 13.8 µM [middle of 4 runs] | [15] 12 µM [middle of 4 runs]

COP(=O)(OC)OC=C(Cl)Cl
inactive: [4] | [5] | [6] | [7] | [8] | [9] | [10] | [14] | [15]
active: [11] 35.7 µM | [12] 11.5 µM

CNC(=O)/C=C(\C)OP(=O)(OC)OC
inactive: [16] | [19] | [4] | [5] | [7] | [8] | [9] | [11] | [12] | [14] | [15]

CC1(c2ccc(Oc3ccccc3)cc2)OC(=O)N(Nc2ccccc2)C1=O (stereo not given)
inactive: [16] | [2] | [3] | [4] | [6] | [7] | [17] | [8] | [9] | [13]
active: [11] 1.61 µM | [12] 2.01 µM | [14] 29.5 µM | [15] 25.9 µM

O=S1OCC2C(CO1)C1(Cl)C(Cl)=C(Cl)C2(Cl)C1(Cl)Cl (stereo not given)
active: [14] 29 µM | [15] 15.9 µM
inactive: [4] | [5] | [6] | [7] | [8] | [9] | [10] | [11] | [12] | [13]

COC(=O)c1ccccc1S(=O)(=O)NC(=O)Nc1nc(C)nc(OC)n1
active: [11] 31.3 µM | [12] 36 µM
inactive: [1] | [2] | [4] | [5] | [6] | [7] | [8] | [9] | [11] | [12] | [13] | [14] | [15]

CCS(=O)(=O)c1cccnc1S(=O)(=O)NC(=O)Nc1nc(OC)cc(OC)n1
inactive: [18] | [16] | [19] | [4] | [5] | [6] | [7] | [8] | [9] | [10] | [12] | [13] | [14] | [15]
active: [11] 17.6 µM and 19.1 µM

CNC(=O)Oc1ccccc1OC(C)C
inactive: [16] | [6] | [7] | [8] | [9] | [10] | [11] | [12] | [13] | [14] | [15]

OCCOc1ccccc1
inactive: [18] | [16] | [2] | [6] | [7] | [8] | [9] | [11] | [12] | [13] | [14] | [15]
